# From PubChem BioAssay AID2061319 (National Center for Advancing Translational Sciences (NCATS), 2025)
# Inconclusive results are not listed. Active and inactive are the calls of the source. Calls come from the whole dose curve; as a rule, active = well fitted inhibition curve with a large enough effect; inconclusive = small, poorly fitted or top-dose-only effect; inactive = flat fitted curve, though single readings scatter. Square brackets hold non-standard residues; d marks the D form. Peptide text beside a SMILES is read from it. * marks the point of attachment. Dolaproine = CO[C@@H]([C@@H]1CCCN1)[C@@H](C)C(=O)O; Dil = CC[C@H](C)[C@H](NC)[C@@H](CC(=O)O)OC; X1 = C[C@@H](N*)[C@@H](O)c1ccccc1; NMeV = CN[C@H](C(=O)O)C(C)C
# Test: Identification of antibody-drug conjugate (ADC) payloads which are substrates of ATP-binding cassette drug efflux transporters: ABCG2-H460-MX20 cell line with Ko143
# Details: H460-MX20 (ABCG2) + Ko143, CellTiter-Glo viability, 48 h; series mostly up to 28.7 µM; activity change, negative = cytotoxicity: at the top concentration
# Description: Antibody-drug conjugates (ADCs) feature an antibody recognizing a specific protein joined to a potent toxic payload. Numerous antibody-drug conjugates have received FDA approval; however, clinical resistance arises. Resistance mechanisms include decreased expression or mutation of the antibody target, impaired payload release, or increased expression of ATP-binding cassette (ABC) efflux transporters associated with multidrug resistance. We therefore sought to characterize the interaction of ABC multidrug transporters with ADC payloads. We performed a high-throughput screen with 27 common ADC payloads using cells lines expressing ABC transporters P-glycoprotein (P-gp, encoded by ABCB1) or ABCG2 (encoded by ABCG2). Confirmatory assays were also performed using cells transfected to express P-gp, ABCG2, or MRP1 (encoded by ABCC1). Several commonly used ADC payloads were substrates of P-gp, including calicheamicin gamma1, monomethyl auristatin E, DM1, and DM4. All the pyrrolobenzodiazepines tested - SJG136, SGD-1882, SG2057, and SG3199 - were substrates of P-gp, ABCG2, and MRP1. […] These findings highlight the risk of transporter-mediated resistance with certain ADC payloads and underscore the importance of selecting payloads that evade ABC transporter recognition in future ADC development.
# HEK-293 cells were transfected with empty vector (pcDNA) or vector containing the human ABCB1 (MDR-19), ABCG2 (R-5), or ABCC1 gene (MRP1) and were maintained in EMEM with 2 mg/mL G418 added to maintain transporter expression. The HeLa derivative KB-3-1 and the P-gp overexpressing KB-8-5-11 subline were maintained in DMEM; KB-8-5-11 additionally received 100 ng/mL colchicine. H460 parental cells were obtained from the Division of Cancer Treatment and Diagnosis Tumor Repository, National Cancer Institute at Frederick, MD and were cultured in RPMI. The ABCG2 expressing subline H460 MX20 was generated by selecting H460 cells in 20 nM mitoxantrone. Media in all cases was supplemented with 10% FBS and 1% penicillin-streptomycin. We explored 27 common ADC payloads, in two orthogonal, paired cell line sets-a drug selected and transfected set for each transporter--to identify substrates of the ABC transporters P-gp and ABCG2. Compounds were sourced from Levena Biopharma (San Diego, CA), Selleck Chem (Houston, TX), ChemieTek (Indianapolis, IN), or Microsource Discovery Systems (Gaylordsville, CT). Screening was performed as previously described. Briefly, cells were plated at a density of 500 cells/well in 1536 well plates with compounds added using a 1536-head pin tool (Kalypsys, San Diego CA). Cells were incubated with cytotoxic drugs and processed with CellTiter Glo reagent (Promega, Madison, WI) to determine viability after 48 hours. P-gp substrates were identified by comparing compound activity between paired sets of low-expressing (sensitive) and over-expressing (resistant) cell lines.
Compound,Potency,"activity change, negative = cytotoxicity"
CC[C@H](C)[C@@H]1NC(=O)CNC(=O)[C@H]2Cc3c([nH]c4cc(O)ccc34)S(=O)C[C@H](NC(=O)CNC1=O)C(=O)N[C@@H](CC(N)=O)C(=O)N1C[C@H](O)C[C@H]1C(=O)N[C@@H]([C@@H](C)[C@@H](O)CO)C(=O)N2 (stereo partly drawn),0.533 µM (active),
CC[C@H](C)[C@@H]([C@@H](CC(=O)N1CCC[C@H]1[C@H](OC)[C@@H](C)C(=O)N[C@H](C)[C@@H](O)c1ccccc1)OC)N(C)C(=O)[C@@H](NC(=O)[C@H](C(C)C)N(C)C)C(C)C,6.71 µM (active),
CC[C@H](C)[C@@H]([C@@H](CC(=O)N1CCC[C@H]1[C@H](OC)[C@@H](C)C(=O)N[C@H](C)[C@@H](O)c1ccccc1)OC)N(C)C(=O)[C@@H](NC(=O)[C@@H](NC)C(C)C)C(C)C (H-[NMeV]V[Dil][Dolaproine]-X1),,-30.4% (inactive)
COc1cccc2c1C(=O)c1c(O)c3c(c(O)c1C2=O)C[C@@](O)(C(=O)CO)CC3OC1CC(N2CCOC(OC)C2)C(O)C(C)O1 (stereo partly drawn),0.0095 µM (active),
CC[C@H](C)[C@H](NC(=O)[C@H]1CCCCN1C)C(=O)N(C)[C@H](C[C@@H](OC(C)=O)c1nc(C(=O)O)cs1)C(C)C,,-27.7% (inactive)
CC[C@H](C)[C@H](NC(=O)[C@H]1CCCCN1C)C(=O)N(C)[C@H](C[C@@H](OC(C)=O)c1nc(C(=O)N[C@@H](Cc2ccccc2)C[C@H](C)C(=O)O)cs1)C(C)C,,-26% (inactive)
CC[C@@]1(O)C(=O)OCc2c1cc1n(c2=O)Cc2cc3ccccc3nc2-1,0.238 µM (active),
COc1cc2cc(C(=O)N3C[C@@H](CCl)c4c3cc(O)c3ccccc43)[nH]c2c(OC)c1OC,0.0019 µM (active),
